# Bioassay records: PubChem, National Center for Advancing Translational Sciences (NCATS)
# DT40 TDP1 CPT = DT40-hTDP1 cell growth loss with CPT. Potency, µM (doses to about 46.2 µM), hits mostly inhibitors. chicken DT40 Tdp1-/-;hTDP1 cells + 20 nM CPT, ATP luminescence, 48 h. AID 686979. 420,000 compounds, 12% hits; note: nearly all actives have a fitted effect of over 55% in size
#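 Chicken DT40 Tdp1-/- cells stably complemented with human TDP1 were seeded at 400 cells/well in medium containing 20 nM camptothecin, exposed to pin-transferred compounds, and grown at 37 °C for at least 48 hr. Viability was read as ATP luminescence.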
# TDP1 cell noCPT = qHTS for Inhibitors of human tyrosyl-DNA phosphodiesterase 1 (TDP1): qHTS in cells in absence of CPT; DT40 Tdp1-/- hTDP1 cells, no CPT, ATP luminescence, 48 h; Potency, µM (highest dose often 46.2 µM), most hits filed as inhibitors; 420,000 compounds, 15% hits; AID 686978, 2013; note: nearly all actives have a fitted effect of over 55% in size
#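 Luminescent ATP content (CellTiter-Glo) served as the growth readout. Knockout chicken DT40 cells expressing human TDP1 were exposed to compounds without camptothecin for a minimum 48 hr at 37 °C.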
# 12-LOX inh = blocks human arachidonate 12S-lipoxygenase; P18054; AID 1671190; 580,000 compounds, 1.1% hits; purified 12hLO, xylenol orange hydroperoxide absorbance; Potency, µM (doses to about 108 µM), usual class: inhibitors
# Target sequence (P18054 whole entry, looked up): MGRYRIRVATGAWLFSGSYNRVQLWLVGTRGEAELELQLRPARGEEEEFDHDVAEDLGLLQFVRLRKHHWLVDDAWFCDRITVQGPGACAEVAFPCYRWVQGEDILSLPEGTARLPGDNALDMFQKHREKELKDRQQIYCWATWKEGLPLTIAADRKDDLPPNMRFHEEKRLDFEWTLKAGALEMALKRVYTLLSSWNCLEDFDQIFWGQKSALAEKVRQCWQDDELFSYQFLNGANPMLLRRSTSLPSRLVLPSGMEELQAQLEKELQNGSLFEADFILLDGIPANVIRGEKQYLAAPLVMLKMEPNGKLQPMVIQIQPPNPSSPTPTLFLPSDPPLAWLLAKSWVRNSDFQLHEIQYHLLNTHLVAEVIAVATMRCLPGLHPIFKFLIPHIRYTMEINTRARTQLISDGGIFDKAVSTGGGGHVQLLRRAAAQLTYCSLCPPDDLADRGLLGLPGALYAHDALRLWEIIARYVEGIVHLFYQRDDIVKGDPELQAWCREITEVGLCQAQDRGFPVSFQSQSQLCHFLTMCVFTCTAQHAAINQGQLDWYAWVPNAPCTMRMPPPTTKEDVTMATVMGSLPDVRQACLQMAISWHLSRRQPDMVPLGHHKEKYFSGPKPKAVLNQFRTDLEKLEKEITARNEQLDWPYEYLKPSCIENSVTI
#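 Purified human 12hLO (150 nM final) in 25 mM Hepes, 0.01% Triton X-100, pH 7.0 was preincubated 15 min at room temperature with compound. Then 40 uM arachidonic acid was added, 30 min. Hydroperoxide was read by Fe-XO absorbance ratio 573/405 nm.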
# HT1080NT lethal = kills 2HG-producing HT-1080-NT fibrosarcoma cells | HT-1080-NT fibrosarcoma viability, CellTiter-Glo ATP luminescence, 48 h | Potency, µM (series often up to 46.1 µM), most hits filed as cytotoxic | 360,000 compounds, 1.6% hits;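 note: NT is the 2HG producing partner of a matched IDH1 knockdown line; nearly all actives have a fitted effect of over 55% in size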
#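 Viability of the 2HG-overproducing fibrosarcoma line after 48 hours of compound exposure at 37 degrees C was determined by luminescence with CellTiter-Glo, and concentration-effect curves were then fitted and categorized.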
# HT1080 IDH1KD tx = kills HT-1080 cells with IDH1 knockdown | AID 686971 | 360,000 compounds, 2% hits | HT-1080 IDH1 knockdown viability, ATP luminescence, 48 h | Potency, µM (titrated, usually from 46.1 µM), most hits filed as cytotoxic
#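 HT-1080-IDH1KD cells (IDH1 knocked down), 750/well in RPMI with 5% FBS, treated with compound 48 h at 37 degrees C. Viability by CellTiter-Glo luminescence, normalised to DMSO and no-cell wells; concentration-response curves classed.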
# IL-1B inflam inh = blocks inflammasome-driven IL-1 beta release. THP-1 LPS/ATP IL-1B secretion, AlphaLISA, 16 h; active compounds read low. activity change, % at 57.5 µM. 360,000 compounds, 4.7% hits. AID 743279; in the data active = activity change below about -50%; inconclusive = mostly about -30% to -49%
#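 THP-1 cells pretreated 1 hr with compounds (up to 57.5 uM final), then stimulated with LPS (250 ng/mL final) plus ATP (1.25 mM final); secreted IL-1B measured by AlphaLISA after 16 hr, decreased signal indicating inhibition.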
# Hits are given with their value; - = inactive; ? = inconclusive; . = no result shown; [ ] = another dose, or the depositor's remark. This excerpt belongs to a sample that is enriched for hits. Unless noted, calls come from the whole dose curve; as a rule, active = well fitted curve in the direction sought with a large enough effect; inconclusive = small, poorly fitted or top-dose-only effect, or another doubt; inactive = no such curve, though single readings can be large; an effect the other way counts as inactive or inconclusive.
SMILES,DT40 TDP1 CPT,TDP1 cell noCPT,12-LOX inh,HT1080NT lethal,HT1080 IDH1KD tx,IL-1B inflam inh
CCN(Cc1cccs1)C(=O)CN1C(=O)NC2(CCCc3ccccc32)C1=O (stereo unspecified),21µM,-,-,-,-,-
O=C(c1cc(-c2ccccc2Cl)on1)N1CCN(C(=O)c2ccco2)CC1,-,-,-,-,-,-
Cc1cccc(CNC(=O)c2cc3c(N(C)Cc4ccccc4)nc(C)cn3n2)c1,.,.,-,.,.,.
CCN1CCC(CCNC(=O)CCC[C@@H]2[C@H]3CCCN4CCC[C@@H](CN2C(C)=O)[C@@H]34)CC1,.,.,-,.,.,.
COC[C@H]1C[C@@H](NCc2ccc(OC(F)(F)F)cc2)[C@H](O)[C@@H]1O,.,.,-,.,.,.
O=C(Cn1ncn2c(cc3ccccc32)c1=O)NCc1ccc(F)cc1,5.8µM,4.1µM,-,.,.,.
N#Cc1ccc(S(=O)(=O)N2CC(C(=O)NC3CCCCC3)C3(CCOCC3)C2)cc1 (stereo unspecified),.,.,-,.,.,.
Cc1nc(C)c(C(=O)NCCc2noc(-c3ccncc3)n2)s1,.,.,-,.,.,.
COCCN1CCC(N2CCN(S(=O)(=O)Cc3ccccc3Cl)CC2)C1=O (stereo unspecified),.,.,-,.,.,.
CC(=O)Nc1ccc(CNC2(Cc3cc(CN4CCN(c5ccccc5)CC4)on3)COC2)cc1,.,.,-,.,.,.
C=CCn1c(C)cc(C(=O)CN2C(=O)NC3(CCCc4ccccc43)C2=O)c1C (stereo unspecified),?,?,-,-,-,-
CSc1ccc(C(C)NC(=O)c2ccccc2Br)cc1 (stereo unspecified),.,.,-,.,.,.
Cc1nn(-c2ccccn2)c2c1C(c1ccccc1Cl)C1=C(N2)c2ccccc2C1=O (stereo unspecified),6.51µM,4.61µM,-,-,-,-
Cc1ccc(NC(=O)C2CCCN2S(=O)(=O)c2cccc3nsnc23)cc1F (stereo unspecified),.,.,-,.,.,.
Cc1cc(C)c(OCCN(C)C)c(Cl)c1,-,-,?,-,-,-
O=C(Cc1ccccc1)Nc1cccc(-c2nnc(-c3ccco3)o2)c1,?,14.6µM,-,-,-,-
COc1cccc(C=C(C(C)=O)C(=O)c2ccccc2)c1,21µM,15µM,-,?,16µM,-113
COc1cccc(NC(=O)CN(C)C(=O)c2cc(S(=O)(=O)N3CCCCC3)ccc2Cl)c1,?,?,?,-,-,-
CCn1c(=O)cc(SCC(=O)Nc2cc(OC)c(OC)c(OC)c2)c2ccccc21,23µM,?,-,-,-,-
O=C(CSc1ccc2nc(-c3ccccc3)cn2n1)Nc1ccccc1,?,26µM,-,.,.,.
Cc1cc(=O)oc2cc(OCC3CC(c4ccc(N(C)C)cc4)=NO3)ccc12 (stereo unspecified),-,-,-,-,-,-
Cc1[nH]c2ccccc2c1C1(O)C(=O)N(Cc2ccccc2)c2ccc(Br)cc21 (stereo unspecified),4.1µM,4.6µM,?,.,.,.
c1ccc2c(c1)OCC(CNCC1COc3ccccc3O1)O2 (stereo unspecified),-,-,-,-,-,-
COc1cc(C(=O)NC(=S)Nc2nc(-c3ccc(F)cc3)cs2)cc(OC)c1OC,-,-,-,-,-,-
Cc1ccc2nc(N3CCC(C(=O)N4CCN(c5cccc(Cl)c5)CC4)CC3)[nH]c2c1,13µM,8.2µM,-,.,.,.
SMILES,DT40 TDP1 CPT,TDP1 cell noCPT,12-LOX inh,HT1080NT lethal,HT1080 IDH1KD tx,IL-1B inflam inh
COc1cc(-c2nnc(SCC(=O)N(C)C3CCCCC3)o2)cc(OC)c1OC,12µM,5.8µM,-,.,.,.
CNC(=O)C1CCN(C(=O)c2ccc(C)cc2)CC1,.,.,-,.,.,.
C=CCC[C@@H](Cc1ccc(F)cc1)C(=O)OC[C@@H](C)NC(=O)[C@@H](CC=C)CC(=O)N[C@H](CO)Cc1ccccc1,14.6µM,?,-,-,-,?
O=C(N/N=C/c1cc(Cl)ccc1OCCCOc1ccccc1Cl)c1ccccc1,.,.,-,.,.,.
N=C(N)SCc1nc2ccccc2c(=O)n1-c1ccccc1,?,18µM,-,-,-,?
Cc1ccc(C)c(S(=O)(=O)N2CCCCC2CCNC(=O)C(=O)NC2CC2)c1 (stereo unspecified),-,?,-,-,-,-
CCCCCC(=O)N1CCCC(c2nc(-c3ccc(OC)cc3)no2)C1 (stereo unspecified),?,23.1µM,-,-,-,?
O=C(NCc1noc2ccccc12)Nc1ccc(F)cc1F,16µM,-,-,.,.,.
NCC12CC3CC(C1)CC(c1ccc(Br)cc1)(C3)C2,21µM,15µM,-,?,?,-77
COc1cccc(CNC(=S)Nc2ccc3c(c2)c(=O)n(C)n3Cc2ccccc2)c1,?,?,?,-,-,-
CCC/C=C/c1ccc(CN2C(C)C(=O)N(Cc3cn(CC4CCCCC4)nn3)CCS2(=O)=O)cc1 (stereo unspecified),?,21µM,-,-,-,-
COc1cccc(/C=N/NC(=S)Nc2cccc(S(=O)(=O)N(C)C)c2)c1,4.1µM,8.2µM,?,-,-,-
O=C(O)c1cccc(Cn2c(Cl)c(/C=N/NC(=O)c3cccc(O)c3)sc2=O)c1,-,-,-,-,-,-
O=C(NCc1nc2ccccc2[nH]1)C1=C[C@@H](c2csc3ccccc23)C[C@@H](OCc2ccc(CO)cc2)O1,?,21µM,-,-,-,-
CCCc1cc(NCCCN2CCOCC2)n2c(nc3ccccc32)c1C#N,16.4µM,20.6µM,-,-,-,?
Cc1ccc(C2CCN(C(=O)Nc3ccc(C)c(C)c3)C2)cc1 (stereo unspecified),?,?,-,.,.,.
Cc1ccc(-c2nc3n(n2)C(c2ccccc2C)C=C(c2ccc(Cl)cc2)N3)cc1 (stereo unspecified),?,23.1µM,-,.,.,.
COC(=O)c1c(NC(=O)CCCOc2ccc(C)cc2)sc2c1C(C(=O)OC)CC2 (stereo unspecified),15µM,13µM,-,.,.,.
CC(C)N(C(=O)[C@H]1C[C@H](CC(=O)NCCN2CCOCC2)C(=O)N2CCc3c([nH]c4cc(-c5ccco5)ccc34)[C@]12C)C(C)C,?,?,-,-,-,?
O=C(NCC12CC3CC(CC(C3)C1)C2)c1n[nH]c(=O)c2ccccc12,.,.,-,.,.,.
Cc1ccc(NC(=O)CN(C)C(=O)CCNS(=O)(=O)c2ccc(C)cc2)cc1,.,.,-,.,.,.
N#Cc1ccc(-c2csc(NC(=O)c3cc(-c4cccs4)nc4ccccc34)n2)cc1,?,?,-,-,-,?
O=C(O)CCc1ccc(-c2ccc(Cl)cc2)n1Cc1ccco1,-,-,40µM,-,-,-
